Laboratory results: PubChem BioAssay (NCI)
The panel holds about 83,000 compounds, 20% with a hit somewhere; the sample as a whole holds those more often.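 Interpretation: 100, growth as untreated; towards 0, rising growth inhibition; 0, no net growth; 0 to -100, cell death. Compounds scoring below 10 were considered active.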 Active and inactive are the calls of the source.

Assays:
Assay in all cases: NCI-60 one-dose screen, 48 h (100 = growth as untreated, 0 = no growth, -100 = all killed)
Details in all cases: 10 µM
[1] = tested on: SR leukemia
[2] = tested on: RPMI-8226 leukemia
[3] = tested on: OVCAR-8 ovarian
[4] = tested on: OVCAR-5 ovarian
[5] = tested on: OVCAR-4 ovarian
[6] = tested on: SK-OV-3 ovarian
[7] = tested on: IGROV1 ovarian
[8] = tested on: OVCAR-3 ovarian
[9] = tested on: HS 578T breast
[10] = tested on: NCI/ADR-RES ovarian
[11] = tested on: T-47D breast
[12] = tested on: BT-549 breast
[13] = tested on: MDA-MB-435 melanoma
[14] = tested on: SW-620 colon
[15] = tested on: MCF7 breast
[16] = tested on: HCT-116 colon
[17] = tested on: HCC-2998 colon
[18] = tested on: KM12 colon

Measured: growth

CCC(OC(=O)CC(C)C)c1ccccc1 (stereo unspecified)
inactive: [1] 101% | [2] 105% | [3] 93.4% | [4] 104% | [5] 112% | [6] 102% | [7] 111% | [8] 107% | [9] 104% | [10] 98.8% | [11] 84.5% | [12] 101% | [13] 104% | [14] 105% | [15] 94.3% | [16] 107% | [17] 101% | [18] 107%

COC1OC2COC(c3ccccc3)OC2C(=O)C1NC(=O)c1ccccc1 (stereo unspecified)
inactive: [1] 122% | [2] 97.3% | [3] 101% | [4] 93.7% | [5] 103% | [6] 105% | [7] 114% | [8] 99.8% | [9] 96.6% | [10] 103% | [11] 98.6% | [12] 107% | [13] 96.4% | [14] 88.2% | [15] 99.6% | [16] 99% | [17] 92.9% | [18] 96.7%

COc1ccc(-c2cc(=O)n(-c3nc4ccccc4[nH]3)[nH]2)cc1OC
inactive: [1] 48.6% | [2] 81.4% | [3] 64.8% | [4] 93.1% | [5] 93.8% | [6] 87.2% | [7] 70.6% | [8] 90.1% | [9] 48.2% | [10] 20.1% | [11] 94.5% | [12] 76.2% | [13] 50.6% | [14] 77.8% | [15] 74.4% | [16] 74.6% | [17] 102% | [18] 105%

O=C(OCc1ncc(-c2ccc(C(F)(F)F)cc2)c(NC2CCCCCC2)n1)c1c(F)c(F)c(F)c(F)c1F
inactive: [1] 39.4% | [3] 44.1% | [4] 88.3% | [5] 49.4% | [6] 91.8% | [7] 63.7% | [8] 29.8% | [9] 65.3% | [10] 96.3% | [11] 28.3% | [12] 67.8% | [13] 57.3% | [14] 64.5% | [15] 51% | [16] 52.6% | [17] 84.2% | [18] 45.6%
active: [2] -6.54%

Cc1ccc(/C=C2\CN(Cc3cn(CCNc4ccnc5cc(Cl)ccc45)nn3)C/C(=C\c3ccc(C)cc3)C2=O)cc1
active: [1] -19.5% | [2] -30.2% | [3] 8.83% | [4] -10.9% | [6] 8.53% | [8] -50.6% | [10] 9.21% | [11] -12.3% | [12] -71% | [13] -67.3% | [14] -63.6% | [15] -38.3% | [16] -53.5% | [17] -91% | [18] -93.8%
inactive: [5] 30.3% | [7] 28.3% | [9] 13.9%

N=C(N)c1ccc(-c2ccc(-c3ccccc3)s2)cc1F
active: [1] -11.6% | [2] -60.2% | [3] -32.9% | [4] -96.8% | [5] -57.2% | [6] -92.4% | [7] -51.2% | [8] -94.6% | [9] -41.6% | [10] -50.8% | [11] -65.6% | [12] -96.8% | [13] -84.2% | [14] -85.4% | [15] -71.7% | [16] -91.8% | [17] -79.1% | [18] -86.1%

O=NN(CCCl)C(=O)NCc1ccc(-c2ccc(CNC(=O)N(CCCl)N=O)cc2)cc1
inactive: [2] 93.5% | [3] 94% | [4] 115% | [5] 114% | [6] 95.8% | [7] 66.6% | [8] 115% | [9] 116% | [10] 100% | [11] 101% | [12] 86.6% | [13] 91.3% | [14] 89.5% | [15] 96.1% | [16] 89.2% | [17] 101% | [18] 98.9%
active: [1] -5.09%

CC(C)C[C@H](NC(=O)CCn1ccc2ccccc2c1=O)B(O)O
active: [1] 8.08% | [13] -39.6%
inactive: [2] 10.4% | [3] 72.4% | [4] 65.6% | [5] 85.9% | [6] 77.8% | [7] 93.6% | [8] 28.8% | [9] 63.3% | [10] 87.9% | [11] 27.6% | [12] 43.4% | [14] 34.1% | [15] 33.9% | [16] 16.9% | [17] 59.9% | [18] 68.8%

COc1cccc2c1O/C(=C\c1ccc([N+](=O)[O-])s1)C2=O
active: [1] 8.26% | [8] -16.7% | [12] -14.3% | [14] -28.6% | [16] -14%
inactive: [2] 25.7% | [3] 24.7% | [4] 101% | [5] 74.2% | [6] 96.6% | [7] 25.9% | [9] 40.8% | [10] 87.5% | [11] 39.6% | [13] 48.4% | [15] 42.8% | [17] 89.7% | [18] 18.3%

FC(F)(F)c1ccc(-c2cnc(Cl)nc2NC2CCCCCC2)cc1
inactive: [1] 39.2% | [3] 15.2% | [4] 28.7% | [5] 10.6% | [6] 56.1% | [7] 27.7% | [9] 41.1% | [10] 74.2% | [11] 12.4% | [12] 52.5% | [13] 11% | [14] 21.5% | [15] 20.7% | [16] 16.5% | [17] 67.9% | [18] 16.5%
active: [2] -4.84% | [8] 3.4%

Cc1ccc(C2C=C(c3ccc(Cl)cc3)N=C3SC=CN32)c(Br)c1 (stereo unspecified)
inactive: [3] 80% | [4] 92.8% | [5] 67.4% | [6] 101% | [7] 75.7% | [8] 87.1% | [9] 94.1% | [10] 85.6% | [11] 56.8% | [12] 61.1% | [13] 47.1% | [14] 53.9% | [15] 21.5% | [17] 91.4% | [18] 78.5%
active: [1] 0.074% | [2] -0.582% | [16] 5.04%

O=C/C=C/c1ccc([N+](=O)[O-])cc1Cl
inactive: [2] 82.1% | [3] 91.2% | [4] 115% | [5] 114% | [6] 104% | [7] 82.5% | [8] 108% | [9] 108% | [10] 101% | [11] 86.4% | [12] 106% | [13] 95.9% | [14] 90% | [15] 62.8% | [17] 111% | [18] 95.6%
active: [1] 0.062% | [16] 2.9%

COc1ccc(C2C=C(c3ccc(Cl)c(Cl)c3)N=C3SC(C)=CN32)cc1 (stereo unspecified)
inactive: [2] 18% | [3] 94% | [4] 102% | [5] 91.3% | [6] 109% | [7] 86.8% | [8] 95.5% | [9] 105% | [10] 107% | [11] 68.3% | [12] 89.9% | [13] 90.6% | [14] 91.4% | [15] 47.1% | [16] 14.4% | [17] 108% | [18] 81.6%
active: [1] 9.84%

CCC(O)c1ccc(Br)cc1NC(=O)c1cccc(Cl)c1 (stereo unspecified)
inactive: [2] 18.2% | [3] 13.9% | [4] 50.4% | [5] 24.9% | [6] 34% | [7] 10.4% | [8] 33.8% | [9] 51% | [11] 20.8% | [12] 42.7% | [13] 16.9% | [14] 13.8% | [15] 14.4% | [16] 20.7% | [17] 19.1% | [18] 26.3%
active: [1] 8.25% | [10] 5.46%

N#CC1C=Cc2c(ccc3ccccc23)N1C(=O)c1ccccc1 (stereo unspecified)
inactive: [1] 13.9% | [2] 38.1% | [3] 25.7% | [4] 45.4% | [5] 45.2% | [7] 26% | [11] 56.7% | [12] 33.5% | [14] 21.8% | [15] 21.5% | [16] 12% | [17] 10.3%
active: [6] 4.99% | [8] -56.5% | [9] -8.86% | [10] -21.8% | [13] -31.4% | [18] -6.86%

Cc1ccc2nc3[nH]c(=O)[nH]c(=O)c3c(N)c2c1
inactive: [1] 95.6% | [2] 89.8% | [3] 88.5% | [4] 92.9% | [5] 81.7% | [6] 86% | [7] 75.1% | [8] 101% | [9] 79.2% | [10] 97.8% | [11] 85.1% | [12] 99.8% | [13] 91.5% | [14] 97.8% | [15] 89.3% | [16] 80.6% | [17] 95.9% | [18] 91%

COc1cc(NS(C)(=O)=O)ccc1Nc1c2ccc(Cl)cc2nc2c(OC)cccc12
active: [1] -16.5% | [2] -19.6% | [4] -11.9% | [6] -5.68% | [14] -32% | [16] -63.7% | [17] -26.6% | [18] -49.4%
inactive: [3] 11.7% | [5] 62.4% | [7] 19.3% | [8] 22.4% | [9] 20.2% | [10] 25.8% | [11] 27.7% | [12] 18.3% | [13] 51% | [15] 23.7%
